Bioassay records: PubChem, National Center for Advancing Translational Sciences (NCATS)
D2 ag-1: HTS Assay for Allosteric Agonists of the Human D2 Dopamine Receptor: Primary Screen for Agonists. HEK293 T-REx D2 cells, calcium flux agonist mode. D(2) dopamine receptor (Homo sapiens), P14416. activation, % at 2 µM. hit rate 0.53% among 340,000;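 active means activation over 3 SD above normal in the single-dose calcium agonist read, cut at about 30% in these data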; further: 0% is about no effect
Target sequence (P14416 whole entry, looked up): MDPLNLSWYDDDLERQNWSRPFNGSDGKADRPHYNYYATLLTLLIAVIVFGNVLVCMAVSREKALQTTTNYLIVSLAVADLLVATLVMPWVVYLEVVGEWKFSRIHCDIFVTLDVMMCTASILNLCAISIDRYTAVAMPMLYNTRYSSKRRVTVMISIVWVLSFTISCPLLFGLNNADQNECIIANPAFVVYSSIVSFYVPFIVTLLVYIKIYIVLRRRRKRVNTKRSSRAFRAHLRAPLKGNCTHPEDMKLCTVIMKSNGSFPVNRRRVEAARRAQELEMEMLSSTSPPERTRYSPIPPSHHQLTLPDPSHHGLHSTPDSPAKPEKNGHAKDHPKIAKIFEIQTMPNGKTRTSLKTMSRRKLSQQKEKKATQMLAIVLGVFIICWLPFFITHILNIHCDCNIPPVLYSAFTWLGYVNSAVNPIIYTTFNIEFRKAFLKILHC
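Tetracycline-induced HEK293 T-REx cells with force-coupled D2 receptor, plated overnight at 30 C, loaded with no-wash calcium dye. After a 10 s baseline, compound was pin-added and calcium flux read kinetically for 180 s; calcium rises flagged agonists.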
D2 PAM-1: Beta-Arrestin HTS for Positive Allosteric Modulators of the Human D2 Dopamine Receptor: Potentiators; D(2) dopamine receptor (Homo sapiens), P14416; DiscoveRx D2 beta-arrestin cells, luminescence, 90 min; 100% = 57 uM dopamine signal; potentiation, % (test concentration not listed); hit rate 0.23% among 360,000; in the data active means potentiation above about 50%
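PathHunter beta-arrestin assay in DiscoveRx D2 cells. Compounds were added with an EC20 of dopamine (50 nM final) for 90 min at 37 deg C. Luminescence was read 1 h after detection reagent, with 57 uM dopamine as the EC100 control.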
B2AR arrestin: qHTS assay of beta-arrestin-biased ligands of beta2-adrenergic receptor; Beta-2 adrenergic receptor (Homo sapiens), P07550; Potency, µM (series often up to 46.1 µM), inactives show at the highest dose activation, actives largely listed as activators; beta-arrestin recruitment to beta2AR, cell-based reporter; AID 492947, 2010; hit rate 0.02% among 330,000; active means well fitted activation curve with a large enough effect;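 further: potency means the concentration at half of the fitted maximal effect; 0% = DMSO controls and full agonism = EC100 isoproterenol or metaproterenol; nearly all actives have a fitted effect of over 65% in size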
D2 PAM-2: HTS Assay for Positive Allosteric Modulators of the Human D2 Dopamine Receptor: Primary Screen for Potentiators. potentiation, % at 10 µM. hit rate 0.34% among 340,000. HEK293 T-REx D2, calcium flux, EC20 dopamine potentiation;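 active means potentiation over 3 SD above the plate norm, cut at about 30% in these data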; further: 0% is about no effect
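Potentiation of an EC20 dopamine calcium response is measured in a force-coupled, tetracycline-inducible Hek293 Trex D2 line. Compound-only kinetic reads over 180 s flag agonists before dopamine addition.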
D2 ag-2: Beta-Arrestin HTS for Positive Allosteric Modulators of the Human D2 Dopamine Receptor: Agonists. DiscoveRx PathHunter D2 beta-arrestin, luminescence, 90 min; 100% = 57 uM dopamine signal. hit rate 0.084% among 360,000. AID 624465, 2012. activation, % (concentration not given with the values). D(2) dopamine receptor (Homo sapiens), P14416; in the data active means activation above about 40%
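Agonist mode: compounds alone added to overnight-plated D2 PathHunter cells for 90 min at 37 C, with 57 uM final dopamine (EC100) defining full response. Beta-arrestin recruitment detected by chemiluminescent reagent, read after 1 h at ambient temperature.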
D2 antag: HTS Assay for Allosteric Antagonists of the Human D2 Dopamine Receptor: Primary Screen for Antagonists; D(2) dopamine receptor (Homo sapiens), P14416; HEK293 TREx D2 cells, calcium flux, dopamine EC80; inhibition, % at 10 µM; hit rate 2% among 340,000; AID 485344, 2010; in the data active means inhibition above about 30%; inactive means below that, where a call was filed; further: 0% is about no effect
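Dopamine at EC80 is the agonist stimulus; test compounds precede it by 180 s. Calcium flux read kinetically in a force-coupled, inducible HEK293 T-REx D2 cell line.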
* hit, by the source's call; nt = not tested or not shown. Hits are enriched below; roughly 2.4% of the tested compounds scored in any of these assays.

SMILES | D2 ag-1 | D2 PAM-1 | B2AR arrestin | D2 PAM-2 | D2 ag-2 | D2 antag
N#CC1(NC(=O)COC(=O)C2CCN(S(=O)(=O)c3ccc4c(c3)OCCO4)CC2)CCCCC1 | nt | -2.1 | nt | nt | 0.6 | nt
COC(=O)c1ccc(OCCN2CCCCCC2)cc1 | -1.0 | -22.1 | -0.2% | -30.7 | 3.9 | 55.0*
COc1cccc(CN2CC(C(=O)NCc3cccc(Cl)c3)CCC2=O)c1 (stereo not drawn) | 0.8 | 0.3 | 0.0% | -8.6 | 4.4 | -5.0
COc1ccc(/C=C/C(=O)NC(=S)NNC(=O)c2c(-c3ccccc3)noc2C)cc1 | 5.8 | -39.4 | -0.5% | 5.4 | -8.8 | -3.7
O=C(COC(=O)c1ccccc1-c1nc2ccccc2s1)NC1CCS(=O)(=O)C1 (stereo not drawn) | 0.1 | -15.3 | -0.6% | -2.8 | 0.8 | 32.3*
COc1ccc(N2CCN(C(=O)C34CCC(C)(C(=O)C3)C4(C)C)CC2)cc1 (stereo not drawn) | 0.0 | -5.0 | -0.3% | 4.2 | -0.5 | 36.8*
N=c1c(S(=O)(=O)c2ccccc2)cc2c(=O)n3ccccc3nc2n1Cc1cccnc1 | 0.3 | -66.9 | -0.3% | -8.1 | -4.6 | 44.4*
Cc1ccccc1NC(=O)CCCCCN1C(=O)[C@@H]2Cc3ccccc3CN2C1=O | 0.4 | 0.6 | 0.1% | 9.8 | -1.7 | -4.7
O/N=C(/c1ccc(Cl)cc1)C1CC1c1ccccc1 (stereo not drawn) | 0.9 | -3.8 | -0.4% | 4.7 | 2.2 | 4.8
Cc1cc(C(=O)OCC(=O)Nc2ccc(F)cc2F)c(C)o1 | -0.7 | -21.2 | -0.3% | -11.0 | -3.8 | 0.0
CN(Cc1ccccc1)C(=O)c1ccccc1NC(=O)c1ccco1 | 0.0 | 7.6 | -0.5% | -9.0 | 0.9 | 31.2*
CCOC(=O)C1CCN(C(=O)Cn2nc(C)n3c(cc4c(OC)cccc43)c2=O)CC1 | nt | nt | nt | -16.0 | nt | nt
S=C(NCc1ccco1)Nc1ccccc1Cl | 0.4 | -14.9 | -0.4% | 9.3 | -3.9 | 2.5
COc1ccc(C(=O)O)c(OC)n1 | -1.7 | -5.4 | -0.9% | -7.2 | -6.2 | 30.1*
